Compound activity: PubChem BioAssay, National Center for Advancing Translational Sciences (NCATS)
Rows were chosen to be rich in hits. Some 8.7% of all compounds tested hit in one or more screens of this group.
G9a inh – inhibitors of human histone lysine methyltransferase G9a | Q96KQ7 | G9a H3K9 monomethylation, AlphaScreen, 2 h | Potency, µM (highest dose often 102 µM), inactives show at the highest dose activity, negative = inhibition, actives largely listed as inhibitors | hit rate 8.8% among 350,000 | AID 504332; also: % is scaled to controls: 0 for no effect and ±100 for the full control effect; nearly all actives have a fitted effect of over 75% in size
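Chemiluminescent proximity detection of H3K9 monomethylation, read after 10 min bead incubation in the dark. Reaction: 20 nM G9a, 500 nM biotin-H3K9 peptide, 20 uM SAM cofactor, 2 h, room temperature, following 15 min enzyme-compound preincubation.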
JMJD2A Tudor inh – inhibitors of human JMJD2A Tudor domain; AlphaScreen JMJD2A-Tudor / H3K4me3 peptide binding; Potency, µM (titrated, usually from 114 µM), inactives show top-dose activity change, negative = inhibition, actives largely listed as inhibitors; hit rate 4.4% among 390,000; AID 504339; also: % is scaled to controls: 0 for no effect and ±100 for the full control effect; nearly all actives have a fitted effect of over 50% in size
HP1b binding inh – blocks HP1-beta chromodomain binding to methylated histone tails; AlphaScreen HP1-beta / biotin-H3K9me3 peptide binding; Potency, µM (highest dose often 114 µM), for the others: at the top dose activity change, negative = inhibition, actives largely listed as inhibitors; hit rate 0.56% among 390,000; also: nearly all actives have a fitted effect of over 70% in size
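AlphaScreen: HP1-beta (50 nM) preformed 30 min with biotin-H3(1-18)K9me3 peptide (50 nM) in PBS pH 7.4, 0.01% Tween-20. Compound added for 30 min at RT, then streptavidin donor/nickel chelate acceptor beads (10 ug/mL) for 30 min.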
BAZ2B inh – inhibitors of human BAZ2B bromodomain; AlphaScreen BAZ2B-H3K14Ac peptide displacement; Potency, µM (doses to about 114 µM), inactives show top-dose activity change, negative = inhibition, most hits filed as inhibitors; hit rate 4.4% among 360,000; also: % is scaled to controls: 0 for no effect and ±100 for the full control effect; nearly all actives have a fitted effect of over 60% in size
Target sequence (Q9UIF8 whole entry, looked up): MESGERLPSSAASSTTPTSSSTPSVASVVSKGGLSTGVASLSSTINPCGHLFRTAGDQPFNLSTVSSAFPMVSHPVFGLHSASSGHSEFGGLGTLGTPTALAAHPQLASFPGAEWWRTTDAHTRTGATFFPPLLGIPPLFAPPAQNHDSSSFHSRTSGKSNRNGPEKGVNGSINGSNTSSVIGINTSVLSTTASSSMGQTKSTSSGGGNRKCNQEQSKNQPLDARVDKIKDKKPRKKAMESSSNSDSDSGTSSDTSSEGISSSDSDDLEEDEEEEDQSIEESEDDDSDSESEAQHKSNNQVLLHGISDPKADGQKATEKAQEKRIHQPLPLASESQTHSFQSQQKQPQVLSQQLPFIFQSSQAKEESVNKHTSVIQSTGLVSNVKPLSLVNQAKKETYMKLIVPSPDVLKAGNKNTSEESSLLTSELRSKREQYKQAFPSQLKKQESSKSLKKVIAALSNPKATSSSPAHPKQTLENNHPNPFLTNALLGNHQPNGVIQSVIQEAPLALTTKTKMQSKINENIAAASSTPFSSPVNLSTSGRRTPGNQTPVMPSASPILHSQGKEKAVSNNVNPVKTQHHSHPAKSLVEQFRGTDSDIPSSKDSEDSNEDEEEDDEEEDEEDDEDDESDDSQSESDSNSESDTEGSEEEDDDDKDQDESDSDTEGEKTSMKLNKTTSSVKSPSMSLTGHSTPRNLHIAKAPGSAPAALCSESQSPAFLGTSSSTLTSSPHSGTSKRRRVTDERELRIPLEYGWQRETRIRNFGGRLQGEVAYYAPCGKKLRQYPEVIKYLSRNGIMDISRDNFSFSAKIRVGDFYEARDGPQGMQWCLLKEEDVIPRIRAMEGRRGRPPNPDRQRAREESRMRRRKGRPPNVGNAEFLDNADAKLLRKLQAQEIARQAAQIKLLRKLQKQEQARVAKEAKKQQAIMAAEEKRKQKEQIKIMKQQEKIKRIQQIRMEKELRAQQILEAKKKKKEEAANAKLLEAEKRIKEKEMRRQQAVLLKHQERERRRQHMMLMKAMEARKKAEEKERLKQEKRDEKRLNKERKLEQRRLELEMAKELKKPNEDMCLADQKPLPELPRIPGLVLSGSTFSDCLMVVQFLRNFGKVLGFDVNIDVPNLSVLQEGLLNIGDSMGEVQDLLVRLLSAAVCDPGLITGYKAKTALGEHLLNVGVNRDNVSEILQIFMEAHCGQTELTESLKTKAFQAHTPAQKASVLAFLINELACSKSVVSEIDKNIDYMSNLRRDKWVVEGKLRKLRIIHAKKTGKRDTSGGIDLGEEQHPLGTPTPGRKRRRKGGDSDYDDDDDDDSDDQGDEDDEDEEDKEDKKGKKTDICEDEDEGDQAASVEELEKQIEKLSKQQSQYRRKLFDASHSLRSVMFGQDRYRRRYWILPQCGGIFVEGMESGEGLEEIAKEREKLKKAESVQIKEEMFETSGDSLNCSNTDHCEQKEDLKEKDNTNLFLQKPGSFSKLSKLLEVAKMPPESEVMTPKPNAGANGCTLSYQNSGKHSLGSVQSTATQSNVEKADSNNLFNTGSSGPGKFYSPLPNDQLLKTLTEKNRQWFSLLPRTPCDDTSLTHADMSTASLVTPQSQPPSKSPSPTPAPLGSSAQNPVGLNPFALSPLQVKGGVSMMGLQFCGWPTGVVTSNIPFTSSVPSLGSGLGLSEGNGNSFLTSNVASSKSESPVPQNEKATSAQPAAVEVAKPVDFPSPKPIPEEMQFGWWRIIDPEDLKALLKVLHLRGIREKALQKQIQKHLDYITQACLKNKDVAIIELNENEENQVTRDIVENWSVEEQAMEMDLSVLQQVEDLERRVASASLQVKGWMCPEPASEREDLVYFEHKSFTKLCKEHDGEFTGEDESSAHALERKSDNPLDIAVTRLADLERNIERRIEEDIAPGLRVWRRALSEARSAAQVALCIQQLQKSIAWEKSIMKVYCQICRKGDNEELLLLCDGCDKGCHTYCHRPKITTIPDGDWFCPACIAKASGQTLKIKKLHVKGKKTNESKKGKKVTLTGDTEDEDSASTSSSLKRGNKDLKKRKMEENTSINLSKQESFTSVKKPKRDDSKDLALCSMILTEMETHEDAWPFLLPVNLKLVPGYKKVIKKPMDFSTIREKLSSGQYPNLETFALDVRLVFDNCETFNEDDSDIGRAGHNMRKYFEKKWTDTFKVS
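Multi-concentration screen (max 110 uM) measuring displacement of acetylated histone H3 peptide from BAZ2B by AlphaScreen, using 50 nM protein, 50 nM peptide and 10 ug/mL streptavidin donor plus Ni-chelate acceptor beads.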
ALOX12 inh – blocks human arachidonate 12S-lipoxygenase | hit rate 1.1% among 580,000 | purified 12hLO, xylenol orange hydroperoxide absorbance | P18054 | Potency, µM (doses to about 108 µM), for the others: at the top dose activity change, negative = inhibition, actives largely listed as inhibitors; also: % is scaled to controls: 0 for no effect and ±100 for the full control effect
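Purified human 12hLO (150 nM final) in 25 mM Hepes, 0.01% Triton X-100, pH 7.0 was preincubated 15 min at room temperature with compound. Then 40 uM arachidonic acid was added, 30 min. Hydroperoxide was read by Fe-XO absorbance ratio 573/405 nm.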
Sfp inh – blocks B. subtilis Sfp PPTase activity. Q9F4F7. Biochemical Sfp PPTase activity, qHTS. Potency, µM, inactives show largest response in the series, negative = inhibition, actives largely listed as inhibitors. hit rate 3.5% among 310,000. AID 1490;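 also: the enzyme is Sfp with the accession as filed and its product quenches rhodamine fluorescence; 0% = enzyme reaction without inhibitor and -100% = no enzyme wells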
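Fluorescence-quenching assay with 15 nM Sfp, 5 uM rhodamine-CoA and 12.5 uM BHQ-2-labelled ybbR peptide in pH 7.6 Hepes/MgCl2 buffer. Enzyme was pre-incubated with compound for 15 min at room temperature. Rate was taken from the 30-min fluorescence change (525/598 nm).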
The depositor's hits bear a star; ? = inconclusive; nt = no result given; [ ] = dose if it differs, or a comment. Calls follow the shape of the dose curve; as a rule, active = well fitted curve in the direction sought with a large enough effect; inconclusive = small, poorly fitted or top-dose-only effect, or another doubt; inactive = no such curve, though single readings can be large; an effect the other way counts as inactive or inconclusive. Potency is read from the fitted curve at half-maximal effect.

SMILES	G9a inh	JMJD2A Tudor inh	HP1b binding inh	BAZ2B inh	ALOX12 inh	Sfp inh
CCOc1ccc(N2C(=O)/C(=C/c3cccs3)N(CC(=O)OC)C2=S)cc1	8%	-4%	19%	-28%	-5%	9%
Cc1cccn2c(=O)c(/C=C(\C#N)C(N)=O)c(N3CCN(c4cccc(Cl)c4)CC3)nc12	22µM*	?	-11%	-34%	0%	-11%
CCOC(=O)c1c(C)n(-c2ccc(C)cc2)c2c(CC(C)=O)c(Br)c(OC)c(O)c12	3%[59 µM]	-8%	23%	9%	-7%	12%
Cn1nnnc1SCC1=C(C(=O)O)N2C(=O)C(NC(=O)C(O)c3ccccc3)C2SC1 (stereo unspecified)	-34%[2.33 µM]	nt	nt	nt	nt	-66%
O=C(O)c1ccc(NC(=S)NC(=O)c2cccc(COc3ccccc3)c2)cc1	28µM*	-24%	-1%	-38%	7.9µM*	50µM*
COc1ccc(S(=O)(=O)NCc2ccccn2)cc1OC	-47%[12.7 µM]	-16%	13%	?	?	-21%
Cc1cc(C(=O)CSc2n[nH]c(N)n2)c(C)n1-c1cccc(F)c1	?	?	-19%	50µM*	-9%	-12%
CSc1ccc(NC(=O)Nc2ccc(C(=O)NCC(=O)O)cc2)cc1	35µM*	56µM*	-16%	50µM*	?	-13%
CCn1cc(C(=O)O)c(=O)c2cnc(N3CCNCC3)nc21	-10%[59 µM]	nt	nt	7%	-7%[22.9 µM]	10%
CCC(COC)NC(=O)CCc1nnc(Cc2c[nH]c3ccccc23)o1 (stereo unspecified)	?	5%	42%	-4%	1%	-8%
CCS(=O)(=O)N1CCN(C(=O)c2cc(OC)cc(OC)c2)CC1	1%[12.7 µM]	5%	20%	-5%	-2%	4%
CC1(C)C[C@H](NC(=O)c2cccnc2)[C@@]2(CCC(=O)NCCN3CCOCC3)CC[C@](C)(O)C[C@@H]12	nt	nt	nt	nt	-45%	nt
N#Cc1ccsc1NC(=O)c1ccccn1	?	20µM*	9%	10µM*	0%	?
O=C(NCc1ccc2c(c1)OCO2)C(=O)NC1CCCCC1	?	50µM*	?	-3%	?	21%
O=C(c1cnccn1)N1CC(F)(F)C[C@H]1c1nc(-c2ccncc2)no1	nt	nt	nt	nt	38%	nt
CCc1ccc(S(=O)(=O)/N=C2/C=C(Sc3ncn[nH]3)C(=O)c3ccccc32)cc1	1.4µM*	4µM*	?	45µM*	nt	3.5µM*
COC(=O)c1ccc(COC(=O)CCC(=O)c2ccc(Cl)cc2)cc1	nt	nt	nt	nt	3%	nt
COc1ccc(-c2coc3cc(OCc4ccccc4C)ccc3c2=O)cc1	nt	nt	nt	nt	20%	nt
O=C(c1ccc(-c2ccccc2Cl)o1)N1CCC1	?	-11%	13%	2%	-16%	nt
CC1(C)C(c2ccccc2)=[N+]([O-])C2(CCCCC2=O)N1O (stereo unspecified)	7.9µM*	-3%	31%	3%	-32%	24%
CC1=N/C(=C\c2ccc([N+](=O)[O-])cc2)C(=O)N1c1cc(Cl)ccc1C	?	?	?	?	-19%	56µM*
CCOc1ccc(CNC(=O)C2CCCN(S(=O)(=O)c3ccc4c(c3)CCCC(=O)N4)C2)cc1 (stereo unspecified)	0%[59 µM]	-18%	30%	10%[57.1 µM]	-17%	nt
Cc1ccc(C(=O)C(C)Sc2nc(CN3CCOCC3)nc3ccccc23)cc1 (stereo unspecified)	nt	nt	nt	nt	-28%	nt
CN(C)C(=O)c1cnc(Cc2c[nH]c3ccccc23)c(I)c1	nt	nt	nt	nt	14µM*	nt
CCCCOc1ccc(NC(=O)CC(C)C)c2cccnc12	nt	nt	nt	nt	8%	nt
SMILES	G9a inh	JMJD2A Tudor inh	HP1b binding inh	BAZ2B inh	ALOX12 inh	Sfp inh
COc1cc(CN2CCN(S(=O)(=O)c3ccc(C)cc3)CC2)cc(OC)c1O	nt	nt	nt	nt	-24%	nt
c1nc(NCc2ccc3c(c2)OCO3)c2cc(-c3ccoc3)ccc2n1	0%[12.7 µM]	-23%	12%	50µM*	?	nt
Cc1ccc(NC(=O)c2ncoc2-c2ccc(C)s2)c(C)c1	nt	nt	nt	nt	-20%	nt
Cc1ccc(-c2c(C)nn3c(N4CCN(CCO)CC4)cc(C)nc23)cc1	nt	nt	nt	nt	-3%	nt
CNS(=O)(=O)c1ccc(NC(=O)c2ccccn2)cc1	11%[59 µM]	13µM*	-4%	7%	-10%	-6%
C#CCOCCOCCOCCNc1nc(N2CCN(C(=O)[C@H](CCCCN)n3cc(CCC(=O)O)nn3)CC2)nc(N2CCN(C(=O)[C@H](Cc3ccc(O)cc3)n3cc(CCO)nn3)CC2)n1	nt	-14%	17%	nt	?	nt
COc1ccccc1-n1c(N)c(C(N)=O)sc1=S	-9%[0.0925 µM]	-14%	-13%	-1%	-23%	?
Cc1cc(C(=O)CSc2nc3ccccc3c(=O)[nH]2)c(C)n1C	?	-29%	19%	-36%	-16%	-28%
Clc1ccc(-c2csc(N/N=C/c3ccc4c(c3)OCO4)n2)cc1	40µM*	-25%	14%	-10%	-16%	-21%
CC(=O)c1c(Cl)nc2cccc3c2c1-c1ccccc1C3=O	28µM*	-34%	4%	-27%	0%	-7%
COC(=O)CNC(=O)C1CCc2nnc(CNC(=O)Nc3cccnc3)n21 (stereo unspecified)	nt	nt	nt	nt	-2%[6.33 µM]	nt
O=c1[nH]c(=S)c2[nH]cnc2[nH]1	nt	-11%[57.1 µM]	4%[57 µM]	nt	nt	nt
Cc1ccc(NC(=O)COC(=O)C2CC3C=CC2C3)cc1S(=O)(=O)N1CCCCC1 (stereo unspecified)	14%[59 µM]	56µM*	9%	8%	-18%	1%
N#Cc1ccccc1C(=O)N1CCOC(c2ccc(Cl)c(Cl)c2)C1 (stereo unspecified)	nt	nt	nt	nt	31%	nt
O=C(CCCN1C(=O)/C(=C/c2ccccc2Cl)SC1=S)N1CCCC1	-6%[12.7 µM]	14µM*	?	14µM*	-19%	?
